Compound activity: PubChem BioAssay, several laboratories
Only some compounds are listed: those with a hit (about 2.6% of all), similar ones and a draw of the others.
CF NFkB inh: blocks PAF-induced NF-kB reporter in cystic fibrosis cells; hit rate 0.86% among 360,000; KKLEB NF-kB-GFP reporter, GFP fluorescence overnight; inhibition, % at 5 µM; AID 588850;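 active = at least 50% inhibition at 5 µM, scaled per plate between neutral and stimulator controls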;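 also: PAF is a Pseudomonas aeruginosa culture filtrate used as stimulus; plate controls were PAF-stimulated DMSO wells for no effect and unstimulated DMSO wells for full effect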
TROY signal inh: TROY signaling inhibition; inhibition, % at 10 µM; Q293 LMP1-TROYcd NF-kB luciferase reporter, 4 h; hit rate 0.98% among 360,000;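 active = compounds whose plate-normalised and pattern-corrected inhibition of the luciferase reporter signal at the single screening dose is 50% or more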
KKLEB tox: counter-screen for CF NF-kB inhibitors: cytotoxicity; hit rate 0.36% among 360,000; KKLEB CF airway cells viability, ATPlite luminescence, overnight; hits give low values; cells stimulated with P. aeruginosa culture filtrate; AID 602141; activity change (cytotoxicity), % at 5 µM;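 active = corrected activity change at or below -50% at 5 µM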
LGR2 antag: Drosophila LGR2 receptor signaling inhibition; HEK293 LGR2, CRE-luciferase, bursicon-stimulated, 4 h; inhibition, % at 9.99 µM; hit rate 0.35% among 380,000; AID 720647;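 active = drop in luminescence signal, shown as inhibition above about 50% in the replicate tests, limit read from the data, passing the limit was not always enough; inconclusive = probably only some replicates passing the limit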;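 also: agonist challenge used bursicon conditioned medium at about half maximal strength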
EWS-Fli inh: blocks EWS/Fli oncoprotein-driven transcription. A673 NR0B1-luciferase reporter, viability-normalised. hit rate 0.67% among 350,000. inhibition, % at 12.6 µM;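 active = mean inhibition of at least 50% after viability correction, with every replicate also passing that limit; inconclusive = mean reaches 50% but only one of two replicates passes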;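 also: firefly luciferase signal divided by Alamar Blue viability fluorescence both relative to DMSO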
TWEAK Fn14 block: inhibitors of TWEAK-Fn14 interaction signaling. TWEAK-stimulated Fn14 reporter cells, luciferase luminescence, 8 h. inhibition, % at 10 µM. hit rate 2% among 360,000. AID 1159606; in the data active = inhibition above about 50%
* hit, by the source's call; ? = inconclusive; nt = no result shown.

SMILES | CF NFkB inh | TROY signal inh | KKLEB tox | LGR2 antag | EWS-Fli inh | TWEAK Fn14 block
COc1ccc(CCn2c(=S)[nH]c3cc(C(=O)NCc4ccco4)ccc3c2=O)cc1OC | 12 | 16 | -10 | nt | nt | 52*
COc1cc2ccnc(C=O)c2cc1OC | 86* | 2 | -26 | nt | nt | 56*
Cc1ccc(-c2nc(-c3ccccn3)no2)cc1 | -6 | 86* | -73* | nt | nt | 106*
C(=Cc1cccnc1)c1ccncc1 | 34 | 16 | 3 | 11 | -4 | 18
Cc1ccc(-c2nc3cc(C)ccc3o2)cc1 | -4 | 65* | -23 | nt | nt | 84*
Cc1ccc2nc(-c3ccc(NC(=O)CN(c4ccccc4C)S(C)(=O)=O)cc3)sc2c1 | -22 | -10 | -2 | nt | nt | 53*
O=C(c1ccccc1)c1nn(-c2ccc(Cl)cc2)c(=O)cc1C(F)(F)F | -4 | -48 | -15 | nt | nt | 74*
CN(C)c1ccc(C=c2c3ccccc3n3c2cc(-c2ccc(Cl)cc2)[n+]3C)cc1 | -112 | 62* | -2 | 29 | 9 | 54*
COCCn1c(SCC(=O)NNC(=O)c2ccc(OC)c(OC)c2)nc2ccccc2c1=O | 14 | 4 | 9 | nt | 6 | -2
C(=N\Nc1nc2ccccc2[nH]1)/c1ccccc1 | -16 | -4 | 1 | -61 | -67 | 11
COc1cc(C=c2c3ccccc3n3c2cc(-c2ccccc2)[n+]3C)cc(OC)c1OC | 22 | 8 | -26 | 7 | 8 | 17
O=c1/c(=C\c2cccn2-c2ccccc2)sc2nc3ccccc3n12 | -11 | 45 | 0 | nt | nt | 61*
NCC(c1ccccc1)c1c[nH]c2ccccc12 (stereo not given) | 0 | -21 | -10 | 20 | -10 | 14
COc1cccc(N2C(C(C)=O)=NN(c3ccccc3)C2c2ccc(N3CCOCC3)cc2)c1 (stereo not given) | -7 | 43 | -17 | -10 | nt | 55*
CCc1ccc(S(=O)(=O)N(C(=O)c2ccncc2)c2ccc(OC(=O)c3ccncc3)cc2)cc1 | 27 | 54* | -6 | 27 | nt | 46
O=C(NCCc1c[nH]c2ccccc12)OCCCCOC(=O)NCCc1c[nH]c2ccccc12 | 6 | 71* | 1 | 84* | 30 | 74*
c1ccc(CNc2nc(-c3ccccc3)nc3ccccc23)cc1 | 5 | 12 | -6 | -2 | 14 | -51
CCCCn1c2c(c(=N)c3c1CCC3)CCC2 | 7 | 18 | 3 | 6 | nt | 25
Cc1noc(C)c1NC(=O)N(C)C[C@H]1Oc2c(NC(=O)Nc3ccc(F)cc3)cccc2C(=O)N([C@@H](C)CO)C[C@@H]1C | nt | nt | nt | 11 | -2 | nt
CN(C)C(=O)C[C@@H]1C[C@@H]2c3cc(NC(=O)Nc4ccc(F)cc4)ccc3O[C@@H]2[C@H](CO)O1 | nt | nt | nt | 6 | -8 | nt
CC=Cc1ccc2n(c1=O)C[C@H]1[C@H](CO)[C@@H](C(=O)NCc3ccccc3)N(C)[C@@H]21 (mixture of isomers) | nt | nt | nt | -2 | 5 | nt
c1ccc(Oc2ncnc3oc(-c4ccccc4)cc23)cc1 | -4 | 3 | -3 | nt | nt | 96*
Cn1ccc2c(-c3cccc4ccccc34)cc3c(c21)C1CCC3C1 (stereo not given) | 16 | 77* | -8 | 11 | -12 | 82*
O=C(Nc1ccc(-c2nc3cccnc3s2)cc1)c1ccco1 | 36 | -20 | 2 | 31 | -34 | 58*
Nc1c(N(CCC2=CCCCC2)C(=O)Cc2ccc(F)cc2)c(=O)[nH]c(=O)n1Cc1ccccc1 | 27 | -8 | -10 | -6 | 4 | 13
SMILES | CF NFkB inh | TROY signal inh | KKLEB tox | LGR2 antag | EWS-Fli inh | TWEAK Fn14 block
CCOc1ccc2c(c1)-c1c(ssc1=S)C(C)(C)N2C(=O)c1ccco1 | 53* | 18 | -12 | 29 | nt | 18
CCN(CC)C(=O)c1oc2ccc(S(=O)(=O)N3CC(C)CC(C)C3)cc2c1C (stereo not given) | 4 | 26 | 8 | 24 | 49 | 46
Cc1oc2cc3oc(=O)c(CCC(=O)N4CCC(C(=O)O)(c5ccccc5)CC4)c(C)c3cc2c1C | -8 | -10 | -15 | 3 | 1 | -4
Cc1ccc(-c2cc(C(=O)N3CCOCC3)no2)cc1 | -36 | 67* | 3 | 63* | 54* | 86*
COc1ccccc1-c1ccc(C2[C@H]3CNC[C@@H]2N3C(=O)Nc2ccccc2Cl)cc1 (stereo not given in full) | nt | nt | nt | 6 | 62* | nt
CS(=O)(=O)N1CCc2cc(-c3csc(NC(=O)Cc4ccccc4)n3)ccc21 | -33 | 50 | 9 | 2 | nt | 58*
CC(=O)Nc1cccc(-c2ccnc3c2CC(C(=O)NCc2cccnc2)O3)c1 (stereo not given) | 10 | -6 | -9 | ? | 6 | 14
CS(=O)(=O)c1ccc(C(=O)OCC(=O)N2CCN(CCC3CCCCC3)CC2)cc1[N+](=O)[O-] | 101* | 34 | -85* | -1 | 54* | 79*
Cc1csc2ncnc(N3CCN(C(=S)Nc4ccc(C(F)(F)F)cc4)CC3)c12 | 22 | 48 | 8 | 23 | -1 | 51*
O=C(NCc1ccco1)c1sc(=S)n2c1[nH]c(=O)c1ccccc12 | 33 | 17 | -5 | nt | nt | 7
C[C@@H]1CN([C@H](C)CO)C(=O)c2cccc(NS(=O)(=O)c3ccc(Cl)cc3)c2O[C@@H]1CN(C)CC1CCCCC1 | nt | nt | nt | 15 | -5 | nt
COC(=O)c1c(NC(=O)c2ccc([N+](=O)[O-])o2)sc2c1CCN(C(C)C)C2 | 75* | -2 | -29 | -1 | 48 | -32
COc1ccc(-c2cnc3c(c2)C(=O)N([C@H](C)CO)C[C@@H](C)[C@@H](CN(C)C(=O)Cc2ccccn2)O3)cc1 | nt | nt | nt | -8 | -4 | nt
O=C(C[C@@H]1C[C@H]2c3cc(NC(=O)c4ccc5c(c4)OCO5)ccc3O[C@H]2[C@@H](CO)O1)NCc1ccc(Cl)cc1 | nt | nt | nt | -5 | -2 | nt
Cc1ccc(NC(=O)CSc2ccccc2NC(=O)c2ccccc2Cl)cc1Cl | 8 | 17 | -9 | -4 | -15 | 73*
C[C@H](CO)N1C[C@H](C)[C@H](CN(C)Cc2ccc(C(=O)Nc3ccccc3N)cc2)Oc2ccc(NC(=O)Nc3ccccc3)cc2C1=O | nt | nt | nt | 16 | 42 | nt
CC1CC(=O)C2=C(C1)Nc1ccccc1SC2c1ccc(F)cc1 (stereo not given) | -3 | 67* | 4 | 6 | -40 | 8
CCOC(=O)/C(C#N)=C/c1cc(C)n(-c2ccccc2)c1C | 2 | 89* | 2 | nt | nt | 84*
COCCCN=Cc1c(-c2ccccc2)[nH]n(-c2nc3ccccc3s2)c1=O | -42 | -30 | -13 | -14 | -13 | -9
C[C@H]1CN([C@@H](C)CO)C(=O)c2cc(NC(=O)Nc3ccccc3)ccc2O[C@@H]1CN(C)S(C)(=O)=O | nt | nt | nt | 16 | -4 | nt
CCCn1cnc2cc(NCc3cccc(OC)c3)ccc21 | 5 | 66* | -12 | -15 | -97 | 73*
C[C@@H]1CN([C@@H](C)CO)C(=O)Cc2cc(NC(=O)CCC(F)(F)F)ccc2O[C@@H]1CN(C)Cc1ccc(-c2ccccc2)cc1 | nt | nt | nt | 3 | 9 | nt
Cc1[nH]c2ccccc2c1C1=CC(=O)C=CC1=O | 74* | 7 | -13 | 17 | 21 | 46
C[C@H]1CN([C@@H](C)CO)C(=O)c2cc(C#CC3CCCCC3)cnc2O[C@@H]1CN(C)Cc1cccnc1 | nt | nt | nt | 6 | -6 | nt
